Compounds without any hit were thinned out: in the full panel of roughly 83,000, 20% have a hit.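 For each line, cells grew in 96-well plates with the test compound present at a single concentration for 48 hours.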 Active and inactive are the calls of the source. How the source made its calls: active means growth percent below 10; inactive means the rest.
Experiments:
Test in all cases: NCI-60 one-dose screen, 48 h (100 = growth as untreated, 0 = no growth, -100 = all killed)
Conditions in all cases: 10 µM unless noted
HCT-15 colon = test system: HCT-15 colon
HT29 colon = test system: HT29 colon
SNB-75 CNS = test system: SNB-75 CNS
SNB-19 CNS = test system: SNB-19 CNS
U251 CNS = test system: U251 CNS
PC-3 prostate = test system: PC-3 prostate
SK-MEL-5 melanoma = test system: SK-MEL-5 melanoma
UACC-62 melanoma = test system: UACC-62 melanoma
LOX IMVI melanoma = test system: LOX IMVI melanoma
SK-MEL-28 melanoma = test system: SK-MEL-28 melanoma

Measured: growth

COC(=O)c1c2c(c(C)[n+]([O-])c1C)C(=O)C=C(NCc1ccc(F)cc1)C2=O
active: HCT-15 colon -60.5% | HT29 colon 2.67% | SNB-75 CNS -92% | SNB-19 CNS -66.5% | U251 CNS -23.1% | PC-3 prostate 2.62% | SK-MEL-5 melanoma -96.8% | UACC-62 melanoma -81.7% | LOX IMVI melanoma -47.1% | SK-MEL-28 melanoma 6.43%

CCN1C(=O)C2(Nc3ccccc3S2)c2cc(C)ccc21 (stereo not drawn)
inactive: HCT-15 colon 101% | HT29 colon 107% | SNB-75 CNS 76.2% | SNB-19 CNS 107% | U251 CNS 97.5% | PC-3 prostate 89% | SK-MEL-5 melanoma 95.1% | UACC-62 melanoma 102% | LOX IMVI melanoma 103% | SK-MEL-28 melanoma 105%

Cn1cc(C(=O)NCCC(=N)N)cc1NC(=O)CN=C(N)N
inactive: HCT-15 colon 111% | HT29 colon 107% | SNB-75 CNS 88.9% | SNB-19 CNS 101% | U251 CNS 98% | PC-3 prostate 92.5% | SK-MEL-5 melanoma 101% | UACC-62 melanoma 98% | LOX IMVI melanoma 97.5% | SK-MEL-28 melanoma 92.6%

Cl.Fc1c[c-]c(-c2ccccn2)c(F)c1.[Pt].c1ccc([PH+](CC[PH+](c2ccccc2)c2ccccc2)c2ccccc2)cc1
active: HCT-15 colon -76.2% | HT29 colon -73.5% | SNB-75 CNS -94.2% | SNB-19 CNS -76.4% | U251 CNS -62.2% | PC-3 prostate -70.1% | SK-MEL-5 melanoma -99.3% | UACC-62 melanoma -81% | LOX IMVI melanoma -82.4% | SK-MEL-28 melanoma -94.1%

COc1ccc(/C=N/OCC(O)CNCc2ccccc2)cc1OC1CCCC1 (stereo not drawn)
inactive: HCT-15 colon 102% | HT29 colon 104% | SNB-75 CNS 77.9% | SNB-19 CNS 95.2% | U251 CNS 99.6% | PC-3 prostate 86.7% | SK-MEL-5 melanoma 93.3% | UACC-62 melanoma 98.3% | LOX IMVI melanoma 91.4% | SK-MEL-28 melanoma 109%

O=C(NCc1cccnc1)c1ccc([N+](=O)[O-])o1
active: HCT-15 colon -68.1% | HT29 colon -68.5% | SNB-75 CNS -3.32% | U251 CNS 4.88% | SK-MEL-5 melanoma 4.47% | UACC-62 melanoma -67.9% | LOX IMVI melanoma -77.9%
inactive: SNB-19 CNS 16.8% | PC-3 prostate 24.5% | SK-MEL-28 melanoma 17%

Cc1cc(NS(=O)(=O)c2ccc(NC(=O)COc3ccc(-c4cc5ccccc5[nH]4)cc3)cc2)no1
active: SNB-75 CNS -12.2% | LOX IMVI melanoma 4.54%
inactive: HCT-15 colon 24.7% | HT29 colon 12.3% | SNB-19 CNS 29.6% | U251 CNS 20.8% | PC-3 prostate 13.3% | SK-MEL-5 melanoma 12.4% | UACC-62 melanoma 31.4% | SK-MEL-28 melanoma 18.9%

COc1cccc(C2C3=C(COC3=O)N(CCO)c3cc4c(cc32)OCO4)c1 (stereo not drawn)
active: HT29 colon 0.226% | SNB-75 CNS -19.9%
inactive: HCT-15 colon 18.2% | SNB-19 CNS 25.6% | U251 CNS 18.2% | PC-3 prostate 32.4% | SK-MEL-5 melanoma 30.8% | UACC-62 melanoma 18.3% | LOX IMVI melanoma 53.8% | SK-MEL-28 melanoma 50.5%

CCOC(=O)C(CC(c1ccccc1)N1CCCCC1)[N+](=O)[O-] (stereo not drawn)
inactive: HCT-15 colon 74.9% | HT29 colon 95.4% | SNB-75 CNS 86% | SNB-19 CNS 89.5% | U251 CNS 73.7% | PC-3 prostate 67.2% | SK-MEL-5 melanoma 91.2% | UACC-62 melanoma 59.9% | LOX IMVI melanoma 63.8% | SK-MEL-28 melanoma 98.8%

COc1cc(/C=C/C(=O)CC(=O)/C=C/c2cc(Br)c(OC)c(OC)c2)cc(Br)c1OC
inactive: HCT-15 colon 109% | HT29 colon 103% | SNB-75 CNS 93.7% | SNB-19 CNS 99.8% | U251 CNS 105% | PC-3 prostate 105% | SK-MEL-5 melanoma 108% | UACC-62 melanoma 101% | LOX IMVI melanoma 97.8% | SK-MEL-28 melanoma 106%

Brc1ccccc1Nc1ccc2nnc(-c3ccncc3)n2n1
inactive: HCT-15 colon 80.6% | HT29 colon 109% | SNB-75 CNS 93.9% | SNB-19 CNS 100% | U251 CNS 102% | PC-3 prostate 102% | SK-MEL-5 melanoma 104% | UACC-62 melanoma 108% | LOX IMVI melanoma 92.5% | SK-MEL-28 melanoma 99%

Fc1ccccc1Nc1ccc2nnc(-c3ccncc3)n2n1
inactive: HCT-15 colon 95.6% | HT29 colon 103% | SNB-75 CNS 101% | SNB-19 CNS 100% | U251 CNS 101% | PC-3 prostate 101% | SK-MEL-5 melanoma 103% | UACC-62 melanoma 107% | LOX IMVI melanoma 95.6% | SK-MEL-28 melanoma 112%

CCCCCCCC/C=C\CCCCCCCCOc1cccc(CC(=O)NCC[N+]2(C)CCOCC2)c1
inactive: HCT-15 colon 96.7% | HT29 colon 53.5% | SNB-75 CNS 49.9% | SNB-19 CNS 72.3% | U251 CNS 51% | PC-3 prostate 33.3% | SK-MEL-5 melanoma 99.8% | UACC-62 melanoma 80.2% | LOX IMVI melanoma 91.3% | SK-MEL-28 melanoma 102%

O=[N+]([O-])c1ccc(O)c2ncccc12
inactive: HCT-15 colon 31.5% | HT29 colon 81% | SNB-75 CNS 84.1% | SNB-19 CNS 37.9% | U251 CNS 34.2% | PC-3 prostate 37.9% | SK-MEL-5 melanoma 56.4% | UACC-62 melanoma 29.1% | LOX IMVI melanoma 46.8% | SK-MEL-28 melanoma 81.7%

Nc1cccc2c(=S)c3ccccc3[nH]c12
inactive: HCT-15 colon 95.4% | HT29 colon 117% | SNB-75 CNS 94.6% | SNB-19 CNS 89.8% | U251 CNS 104% | PC-3 prostate 82.5% | SK-MEL-5 melanoma 91.4% | UACC-62 melanoma 87.6% | LOX IMVI melanoma 88.5% | SK-MEL-28 melanoma 114%

CCCCC1COc2cccc3c(SCC(=O)N(C)c4cccc5ccccc45)cc[n+]1c23 (stereo not drawn)
inactive: HCT-15 colon 94.3% | HT29 colon 103% | SNB-75 CNS 104% | SNB-19 CNS 98.7% | U251 CNS 99.3% | PC-3 prostate 95.8% | SK-MEL-5 melanoma 98.5% | UACC-62 melanoma 99.9% | LOX IMVI melanoma 91.2% | SK-MEL-28 melanoma 111%

N#CCCN1CCN(CCC#N)C1=S
inactive: HCT-15 colon 106% | HT29 colon 98.6% | SNB-75 CNS 95.6% | SNB-19 CNS 98.5% | U251 CNS 101% | PC-3 prostate 99.6% | SK-MEL-5 melanoma 110% | UACC-62 melanoma 91.4% | LOX IMVI melanoma 104% | SK-MEL-28 melanoma 122%

Cc1ccccc1-n1nnc(C(=O)Nc2ccc(-c3ccccc3)cn2)c1C
active: SK-MEL-5 melanoma -41.8% [50 µM]
inactive: HCT-15 colon 39.8% [50 µM] | HT29 colon 28.1% [50 µM] | SNB-75 CNS 83.6% [50 µM] | SNB-19 CNS 62.6% [50 µM] | U251 CNS 64.9% [50 µM] | PC-3 prostate 40.5% [50 µM] | UACC-62 melanoma 45.6% [50 µM] | LOX IMVI melanoma 48.1% [50 µM] | SK-MEL-28 melanoma 56.8% [50 µM]

COC(=O)[C@@]12CC[C@@H](C)[C@]3(C[C@@H](c4ccoc4)OC3=O)[C@H]1CC[C@@H]1O[C@@]12C
inactive: HCT-15 colon 101% | HT29 colon 107% | SNB-75 CNS 86% | SNB-19 CNS 102% | U251 CNS 105% | PC-3 prostate 95.2% | SK-MEL-5 melanoma 98.9% | LOX IMVI melanoma 99.3% | SK-MEL-28 melanoma 103%

COc1cc(-c2nc(SC(C)C)nc(Nc3ccccc3C)c2C#N)cc(OC)c1OC
inactive: HCT-15 colon 102% | HT29 colon 109% | SNB-75 CNS 108% | SNB-19 CNS 100% | U251 CNS 108% | PC-3 prostate 104% | SK-MEL-5 melanoma 102% | LOX IMVI melanoma 102% | SK-MEL-28 melanoma 107%

Source: PubChem BioAssay (NCI)
